Assay results from PubChem BioAssay (NCATS).
Records with an inconclusive call do not appear. Active and inactive are the calls of the source. Calls come from the whole dose curve; as a rule, active = well fitted curve in the direction sought with a large enough effect; inconclusive = small, poorly fitted or top-dose-only effect, or effect the other way, or another doubt; inactive = no such curve, though single readings can be large or run the other way. Peptide text beside a SMILES is read from it. * marks the point of attachment. Hexanoyl = CCCCCC(=O)*

Test: HPAF-II 24hr Apoptosis Induction qHTS against the NCATS CANVASS Library (AID 1347356); note: 0% is about no effect
Details: HPAF-II caspase-3/7 Caspase-Glo luminescence; series mostly up to 46.1 µM; caspase activation: at the top concentration
From the text: Natural products and their derivatives continue to be wellsprings of nascent therapeutic potential. However, many laboratories have limited resources for biological evaluation, leaving their previously isolated or synthesized compounds largely or completely untested. To address this issue, the Canvass library of natural products was assembled (https://tripod.nih.gov/canvass), in collaboration with academic and industry researchers, for quantitative high-throughput screening (qHTS) across a diverse set of cell-based and biochemical assays. The pure (>85% purity by liquid chromatography/mass spectrometry [LC/MS]) Canvass library of 346 natural products were submitted by 45 academic laboratories and companies around the world. We collected pure natural products to circumvent deconvolution and structure elucidation due to time and resource limitations. The library was formatted into 1536-well plates and evaluated in 50 qHTS (in an 11-pnt concentration series) bioassays with broad scope of disease-relevant mechanisms. The resulting data set from 50 different assays was then systematically analyzed to identify overall trends and specific natural products with interesting biological activities. Reported herein are the results of each individual qHTS and their corresponding assay protocol. The Caspase-Glo (R) (Promega) is a homogeneous, luminescent assay that measures caspase activity. The detection substrate contains tetrapeptide sequence DEVD in an "add-mix-measure" format. The reagent generates a luminescent signal produced by a thermostable luciferase. The luminescence is proportional to the amount of caspase activity in the assay reaction. National Center for Advancing Translational Sciences (NCATS), Rockville, MD National Institute of Health (NIH), Bethesda, Maryland
Cancer Cell Apoptosis Assay 1. In a 1536 well, white solid bottom tissue culture plates (Corning 7494), HPAF-II cancer cells in DMEM + 10% FBS + 1% P/S media were dispensed in each well at a final concentration of 500 cells / well (5uL volume) using the Multidrop Combi (Thermo Fisher Scientific) dispenser. 2. Compounds were pin transferred (~23nL volume) via Wako Pin-tool (Wako Automation, Richmond VA) equipped with a 1536 pin head. The assay plates were treated with compounds in a concentration series with a final concentration range of 0.17 nM to 103 uM. 3. Doxorubicin was used as a control in a 16pnt titration (1mM; 1:2 dilution; 16-points; n = 2; column 3, rows 1 - 32) and was pin transferred via Wako Pin-tool equipped with a 1536 pin head. The final concentration range of doxorubicin is 0.1nM - 4uM. 4. The assay plates were incubated for 24 hours at 37 degrees C/5% CO2/95% Rh. 5. 3uL Caspase-Glo 3/7 (R) (Promega) detection reagent was then added to the assay plates (columns 2 - 48, rows 1 - 32) and incubated at room temperature, covered from light, for 15 min. 6. Luminescence signal was acquired via the ViewLux plate reader (PerkinElmer) using a clear filter, 20 second exposure and 2x binning settings.

Row | SMILES | caspase activation
1 | C[C@@H]1CC[C@]2(C(=O)O)CC[C@]3(C)C(=C2[C@H]1C)CC[C@@H]1[C@@]2(C)CC[C@H](O)C(C)(C)[C@@H]2CC[C@]13C | 3.19% (inactive)
2 | C/C(=C\CC[C@@H](C)[C@H]1CC[C@]2(C)C3=CCC4C(C)(C)[C@@H](O)C[C@@H](O)[C@]4(C)C3[C@H](O)C[C@@]12C)CO (stereo not given in full) | 4.36% (inactive)
3 | C=C1CC[C@@H](Br)C(C)(C)[C@]12CC=C(C)C(=O)C2 | 3.18% (inactive)
4 | Cc1cc(C)c(O)c(C(=O)CC2CC(=O)NC(=O)C2)c1 | 2.17% (inactive)
5 | O=C1CC(c2ccc(O)cc2)Oc2cc(O)cc(O)c21 (stereo not given) | -0.649% (inactive)
6 | COc1ccc2[nH]c3c(c2c1)CCN1C[C@H]2C[C@@H](OC(=O)c4cc(OC)c(OC)c(OC)c4)[C@H](OC)[C@@H](OC)[C@H]2C[C@H]31 | -1.31% (inactive)
7 | COc1cc2oc3ccccc3c(=O)c2cc1OC | -5.69% [at 91.4 µM] (inactive)
8 | CC(C)=CCCC(C)(O)[C@H]1CC=C(C)C(O)C1 (stereo not given in full) | -1.36% (inactive)
9 | C=C[C@](Cl)(CBr)CCC=C(C)C | -1.26% (inactive)
10 | CC(=O)O[C@H]1c2ccccc2-c2c3c(cc4c2[C@@H]1N(C(C)=O)CC4)OCO3 | 1.23% (inactive)
11 | C=CC(CCCCC)C1C(=O)NC(=O)C1C(=O)C1C(/C=C/C)C=CC2CC(C(=O)O)CC(C)C21 (stereo not given) | 2.16% (inactive)
12 | C=C1CC[C@@H](O[C@H]2C[C@@](O)([C@H](C)NC(=O)c3[nH]c(C)c(Cl)c3Cl)[C@H](O)[C@@H](C)O2)[C@@H]2C=C[C@H](C)C(/C(O)=C3/C(=O)[C@H](C(C)C)N([C@@H]4O[C@H](C)[C@H](OC(N)=O)[C@H](OC(C)=O)[C@@H]4OC)C3=O)[C@@H]12 (stereo not given in full) | 2.48% (inactive)
13 | CC(C)C[C@@H]1c2c(O)c(C=O)c(O)c(C=O)c2O[C@]2(C)C=C[C@@H](C(C)C)C[C@H]12 | 1.62% (inactive)
14 | CC(CCC[C@]1(C)C(=O)C=C[C@@]23C[C@]4(C)O[C@@H](C[C@@H]4[C@H]2O)C31)C(=O)O (stereo not given in full) | -1.93% (inactive)
15 | CC(C)=CCC/C(C)=C/Cc1cc([C@@H]2CC(=O)c3c(cc(O)c(CC=C(C)C)c3O)O2)ccc1O | 1.27% (inactive)
16 | C[C@@]12CCC[C@@](C)(C(=O)OP(=O)(O)OC[C@H]3O[C@@H](n4cnc5c(N)ncnc54)[C@H](O)[C@@H]3O)[C@H]1C[C@@H](O)[C@@]13C[C@@H](CC[C@@H]21)[C@](C)(O)C3 | 0.589% (inactive)
17 | CCC(C)=C1OC(=O)[C@H](C)[C@H](O)[C@H](Cc2cccnc2)NC(=O)C(NC(=O)c2ncccc2O)C(C)OC1=O (stereo not given in full) | 0.848% (inactive)
18 | CN1CC[C@]2(c3cccc4c3N[C@H]3N(C)CC[C@@]43[C@]34CCN(C)[C@H]3Nc3ccccc34)c3ccccc3N[C@H]12 | 3.84% (inactive)
19 | CCCCCC(=O)N[C@@H](CC(C)C)C(=O)N[C@H](C=O)CCC(=O)O (Hexanoyl-Leu-Glu-aldehyde) | 2.66% (inactive)
20 | COc1c(O)cc(O)c2c(=O)cc(-c3ccccc3)oc12 | -2.13% (inactive)

Row | SMILES | caspase activation
21 | C[C@]12CCC[C@](C)(C(=O)O)[C@@H]1CC[C@@]1(C)c3cocc3CC[C@H]21 | 5.97% (inactive)
22 | COc1cc(C2OCC3C(c4ccc(O)c(OC)c4)OCC23)ccc1O (stereo not given) | 1.94% [at 9.19 µM] (inactive)
23 | C[C@]12CC[C@]3(C1)[C@H](CC2=O)C[C@@H](OC(=O)c1ccccc1)[C@H]1[C@](C)(C(=O)O)CCC[C@@]13C | 3.35% (inactive)
24 | O=c1cc(-c2ccc(O)cc2)oc2cc(O)c([C@@H]3OC(CO)[C@H](O)[C@@H](O)[C@H]3O)c(O)c12 (stereo not given in full) | 1.62% (inactive)
25 | C[n+]1cc2cc(C(N)=O)[nH]c3c(=N)c(Cl)c(N)c1c23 | -4.13% (inactive)
26 | C/C(=C\[C@@H](C)CC/C=C/CC/C=C/C(=O)O)[C@@H](O)[C@H](C)C(=O)CCCC1CC(=O)NC(=O)C1 | -1.23% (inactive)
27 | CN1C(=O)C(=O)N2C(=C[C@]3(c4c[nH]c5ccccc45)c4ccccc4N[C@H]23)C1=O | 2.89% (inactive)
28 | C=C[C@@](C)(O)CC[C@@H]1[C@@]2(C)CCCC(C)(C)[C@@H]2CC[C@@]1(C)O | 1.94% (inactive)
29 | CN1CC[C@@]23c4ccccc4N[C@@H]1[C@@]21CCN(C)[C@@H]3Nc2ccccc21 | 3.64% (inactive)
30 | CCC(=O)N[C@@H](C[C@H](C)C(Cl)(Cl)Cl)C(=O)N1C(=O)C=C(OC)[C@@H]1CC(C)C | 2.23% (inactive)
31 | C[C@H]1C=C[C@H]2CCCC[C@@H]2[C@H]1C(=O)[C@H]1CC2=C(C(=O)O)CCN2C1=O | -0.121% (inactive)
32 | C[C@H](c1cnc(N)[nH]1)c1ccc(O)c2[nH]cc(-c3cnc(-c4c[nH]c5ccccc45)c(=O)[nH]3)c12 | -0.97% (inactive)
33 | O=C1c2c(O)cc(O)cc2OC(c2ccc(O)cc2)C1O (stereo not given) | 0.304% (inactive)
34 | C[C@@]12CCC[C@@](C)(C(=O)O)[C@H]1CC[C@@]13C[C@@H](CC[C@H]12)[C@](C)(O)C3 | 1.13% (inactive)
35 | COc1ccc([C@@H]2c3cc4c(cc3C(=O)C(C)C2C)OCO4)cc1OC (stereo not given in full) | -1.08% (inactive)
36 | CC[C@@H]1[C@H](C)[C@H](c2cc(OC)c(OC)cc2OC)[C@@H](C)[C@H](c2cc(OC)c(OC)cc2OC)[C@]12C=C(OC)C(=O)C=C2OC | 8.75% (inactive)
37 | [C-]#[N+][C@@]12C(=O)[C@@H]3[C@@H](O[C@@]4(C(=O)N(C)c5cccc1c54)C3(C)C)C(=O)[C@@]2(C)C=C | -2.06% (inactive)
38 | Oc1ccc(C2Oc3cc(O)c4c(c3[C@@H]2c2cc(O)cc(O)c2)[C@H]2C(c3ccc(O)cc3)c3c(O)cc5c(c3[C@H]2C4c2ccc(O)cc2)[C@H](c2cc(O)cc(O)c2)C(c2ccc(O)cc2)O5)cc1 (stereo not given in full) | 1.9% (inactive)
39 | CC(C)=CCC[C@]1(C)[C@H]2CC(=O)[C@@]3(CO3)[C@@H]1C2 | -1.35% (inactive)
40 | C/C=C(/C)c1cc(O)c(C)c2c1Oc1cc(O)cc(C)c1C(=O)O2 | -0.388% (inactive)
